# From PubChem
# Most compounds without a hit are left out; they make up all but 1.5% or so of the library.
# Neddyl block: blocks human cullin neddylation; P61081+Q13564; TR-FRET cullin neddylation, biochemical; inhibition, % at 25 µM; 360,000 tested, 0.58% active; AID 651699; in the data active = inhibition above about 36%
# NPR1 activator: GC-A (human) enzyme activation; P16066; HEK293 GC-A cells, cGMP TR-FRET, EC30 ANP; 0% at EC30 ANP, 100% saturating ANP; activation, % at 10 µM; 370,000 tested, 0.14% active; in the data active = activation above about 40%
# Target sequence (P16066 whole entry, looked up): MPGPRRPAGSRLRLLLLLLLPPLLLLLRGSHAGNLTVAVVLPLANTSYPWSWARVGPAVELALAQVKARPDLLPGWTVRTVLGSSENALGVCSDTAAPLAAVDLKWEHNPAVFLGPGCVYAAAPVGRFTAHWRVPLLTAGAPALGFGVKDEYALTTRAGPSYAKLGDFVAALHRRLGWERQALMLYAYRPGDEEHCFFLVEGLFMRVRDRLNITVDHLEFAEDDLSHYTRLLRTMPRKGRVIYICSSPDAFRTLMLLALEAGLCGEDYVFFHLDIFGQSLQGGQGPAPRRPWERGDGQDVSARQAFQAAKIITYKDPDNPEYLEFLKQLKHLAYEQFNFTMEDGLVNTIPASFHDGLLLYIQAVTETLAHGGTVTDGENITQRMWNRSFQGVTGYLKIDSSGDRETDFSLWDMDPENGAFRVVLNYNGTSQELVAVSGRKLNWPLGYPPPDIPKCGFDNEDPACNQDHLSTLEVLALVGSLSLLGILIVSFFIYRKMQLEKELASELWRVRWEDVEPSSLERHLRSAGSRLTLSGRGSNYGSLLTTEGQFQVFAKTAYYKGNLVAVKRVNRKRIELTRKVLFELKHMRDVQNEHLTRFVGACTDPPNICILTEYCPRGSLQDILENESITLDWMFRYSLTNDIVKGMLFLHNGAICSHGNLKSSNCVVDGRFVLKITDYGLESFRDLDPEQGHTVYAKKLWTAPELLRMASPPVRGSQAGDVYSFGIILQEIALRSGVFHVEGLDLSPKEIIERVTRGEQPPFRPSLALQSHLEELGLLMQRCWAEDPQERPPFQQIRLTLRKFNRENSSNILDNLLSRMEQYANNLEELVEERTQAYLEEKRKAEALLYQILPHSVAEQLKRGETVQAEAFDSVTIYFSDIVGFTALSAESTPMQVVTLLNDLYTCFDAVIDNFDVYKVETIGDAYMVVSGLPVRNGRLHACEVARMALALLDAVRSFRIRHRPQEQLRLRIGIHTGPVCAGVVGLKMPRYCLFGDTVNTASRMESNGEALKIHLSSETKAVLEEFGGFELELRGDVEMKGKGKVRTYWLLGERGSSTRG
# NadD inh: NadD (S. aureus) enzyme inhibition. inhibition, % at 20 µM. AID 602399. 360,000 tested, 0.78% active. purified NadD enzyme, colorimetric absorbance read-out; in the data active = inhibition above about 26%
# NPR2 activator: GC-B (human) receptor activation. HEK293-GC-B cells, CNP EC30, cGMP TR-FRET; 0% at EC30 CNP, 100% saturating CNP. 370,000 tested, 0.11% active. activation, % at 10 µM;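 active = activation at 10 µM reaching about 35% in either raw or pattern-adjusted values, limit read from the data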
# Neddyl inh conf: cullin neddylation inhibition, confirmation; shares compounds with Neddyl block; TR-FRET cullin neddylation biochemical assay; calls only at 25 µM; 1,800 tested, 13% active; in the data active = inhibition above about 40%;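 also: neddylation substrate is the cullin 1 ring ligase complex with SKP2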
# Starred values were filed as active, the others as inactive; i = inactive; . = not tested or not shown; + = active, no number.
SMILES,Neddyl block,NPR1 activator,NadD inh,NPR2 activator,Neddyl inh conf
COc1cc2c(cc1OC)-c1cc(NCc3ccccn3)nc(=O)n1CC2,38.6*,5.3,9.6,0.9,+
COC(=O)Oc1cncc(C(=O)O)c1,0.6,1.6,-4.3,5.5,.
CCCCC(=O)OCC(=O)N1N=C(c2c[nH]c3ccccc23)C(O)C1c1ccc(OC)cc1 (configuration not stated),44.5*,8.9,-2.4,-1.4,i
COc1ccc(S(=O)(=O)N(CC(=O)O)c2ccccn2)cc1,39.9*,0.6,-1.1,-0.9,i
O=C(O)c1cc(N2CCOCC2)nc2ccccc12,.,0.0,1.7,3.2,.
COc1cc(/C=N/n2nnnc2N)ccc1O,18.5,-2.4,0.9,-1.3,.
COC(=O)[C@]12C[C@H](CC(=O)NCCc3ccccc3OC)C(=O)N(Cc3ccco3)C1=C[C@H](C1CCCC1)O[C@@H]2C,.,-3.3,.,-5.9,.
Cc1nc(C(=O)N/N=C/c2[nH]ncc2Br)cs1,42.1*,1.2,0.9,-6.6,i
CC(C)(CNC(=O)c1ccccc1NS(C)(=O)=O)N1CCCCC1,45.1*,0.1,5.9,2.6,i
CCN1CCc2nc3sc(C(=O)Nc4cccnc4Cl)c(N)c3cc2C1,40.3*,14.7,7.8,-1.1,i
COc1ccc(C(CNC(=O)c2oc3ccc(Br)cc3c2C)N2CCCCC2)cc1 (configuration not stated),-130.0,-12.6,-5.8,-3.5,.
CCn1c(=O)n(CC)c2cc(N3CCCC3)c(NC(=O)c3ccccc3OC)cc21,33.7,22.1,3.0,30.6,.
O=C(NCC1CCCCC1)c1cc2ccccc2cc1O,45.0*,6.2,-6.9,-4.1,.
CN1CCCN(c2cc(-c3ccc4ccccc4c3)nc3ccnn23)CC1,46.1*,0.5,25.3,-2.2,.
CC(=O)Nc1sc2c(c1-c1nc(-c3ccccc3)cs1)CCN(C(C)C)C2,.,16.8,.,0.0,.
CCCCOc1ccc(C(=O)N2CCN(c3ccc(N4CCOCC4)nn3)CC2)cc1,63.1*,3.2,3.8,-2.9,.
OCCCN1CCC2(CCC(c3ccccc3)CC2)C1 (configuration not stated),.,-2.6,.,-5.8,.
C=CCN1C(=O)[C@@H](CC(=O)NCc2cccc3ccccc23)[C@]2(C(=O)OC)CCCCC=C12,.,-0.1,.,-8.0,.
N#C/C(=C/c1ccc(N2CCCC2)c([N+](=O)[O-])c1)c1nc2ccccc2[nH]1,-33.9,7.8,35.8*,10.1,.
O=c1[nH]cnc2c1sc1nc(-c3ccccc3)c3c(c12)CCCC3,-86.3,1.0,0.2,-6.7,.
CSc1ccccc1NC(=S)N/N=C/c1cccn1Cc1cccc(C)c1,3.8,-2.1,-4.7,5.5,.
O=C(c1cc(-c2ccncc2)nc2ccc(Cl)cc12)N1CCN(Cc2ccc3c(c2)OCO3)CC1,-26.3,-4.0,-0.7,2.8,.
C[C@@H]1C=CCCO[C@]12C(=O)N(Cc1ccc(Br)cc1)c1cccc(Br)c12,.,6.2,.,6.9,.
COc1cc(/C=C2\SC(=Nc3ccccc3)NC2=O)cc(Cl)c1O,-208.2,-1.4,13.7,0.3,.
CCN(Cc1cn(Cc2ccc(C)cc2)nn1)S(=O)(=O)c1ccccc1Br,.,-1.9,.,5.8,.
SMILES,Neddyl block,NPR1 activator,NadD inh,NPR2 activator,Neddyl inh conf
COc1cccc2cc(C(=O)NCCN3CCOCC3)oc12,40.1*,1.4,-4.6,0.4,i
CCOC(=O)CSc1nc(-c2ccccc2)ns1,-12.3,55.1*,-7.0,-12.3,.
COC(=O)[C@]12C[C@H](CC(=O)NCC34CC5CC(CC(C5)C3)C4)C(=O)N(Cc3ccccc3)C1=C[C@H](C1CCCC1)O[C@@H]2C,.,-6.3,.,-2.0,.
COc1cc(NC(=O)C2CCCN(S(=O)(=O)c3ccc(C)c(C)c3)C2)cc(OC)c1 (configuration not stated),.,-6.7,.,-9.8,.
CC(C)c1cc(NCCN2CCOCC2)n2c(nc3ccccc32)c1C#N,37.7*,6.3,-1.3,-0.8,i
Nc1[nH]c(C(=O)c2ccc(Br)cc2)c(-c2ccc(Cl)cc2)c1C(=O)NCCc1c[nH]c2ccccc12,.,-7.2,.,-4.7,.
Cc1ccc(N(C(=O)c2snc(C(N)=O)c2N)C(C(=O)NCC2CCCO2)c2ccc3ncccc3c2)cc1 (configuration not stated),42.9*,-14.3,2.6,-6.8,i
COc1cc2sc(-c3ccc(S(C)(=O)=O)cc3)c(C#CCO)c2cc1OC,49.8*,3.1,-7.1,-3.3,+
Cc1cc(=O)oc2cc(OCc3nnc(-c4ccccc4Br)o3)ccc12,43.7*,1.3,2.3,-1.1,i
O=C(N[C@H](C(=O)N1CCC[C@H]1C(=O)NCCc1ccccc1Cl)c1ccccc1)C1CCCC1,.,-6.5,.,-3.9,.
Cc1onc(-c2ccccc2)c1C(=O)Nc1ccc2c(C)cc(=O)oc2c1,40.6*,-7.8,-3.2,-6.4,i
Cc1cc(Nc2cccc(Cl)c2)nc(NCc2ccccc2)n1,44.6*,-7.3,7.7,-1.2,.
N#CCC[C@@H]1CC[C@]2(CCCN(S(=O)(=O)c3ccccc3)C2)O1,.,2.4,.,-7.8,.
CCc1cc(=O)oc2cc(OCc3nn[nH]n3)ccc12,40.5*,.,3.0,.,i
COc1ccc(-c2cc(C(=O)N3CCCCCC3)c3ccccc3n2)cc1OC,.,4.6,8.5,2.0,.
NC(=O)c1ccc(-c2ccc(Br)cc2)o1,-170.2,-1.5,6.1,-5.6,.
O=C(N/N=C/c1ccco1)c1cccc(N2CCCC2=O)c1,-6.5,3.3,0.0,-1.5,.
CCC[C@H]1[C@@H](NC(=O)c2ccc(Cl)cc2)CC[C@@]23CCCN2C(=O)CCC[C@@H]13,.,-13.7,.,-12.3,.
O=C(N/N=C/c1cn(-c2ccccc2)nc1-c1ccccc1)c1ccco1,41.4*,0.3,-2.9,3.6,i
CCCNC(=O)c1sc2c(c1C(=O)Nc1ccccn1)CCCC2,43.8*,-5.0,-2.1,-5.1,i
COC(=O)[C@]12C[C@H](CC(=O)NCc3ccc(OC)c(OC)c3)C(=O)N(Cc3cccc4ccccc34)C1=C[C@H](C(C)(C)C)O[C@@H]2C,.,-3.6,.,5.2,.
CCOC(=O)C(=CNc1ccc(NC2=NCC(C)S2)cc1)C(=O)OCC (configuration not stated),44.9*,5.8,-2.4,12.3,i
COC(=O)C1=C(C)N(C)C(=NCc2ccccc2C(F)(F)F)NC1c1ccc(F)cc1 (configuration not stated),.,-5.8,.,-3.3,.
CCOC(=O)c1[nH]c2ccc(Cl)cc2c1NC(=O)/C=C/c1ccc2c(c1)OCO2,41.9*,-5.5,14.3,-7.3,i
COC(=O)[C@]12C[C@H](CC(=O)NCc3ccccc3)C(=O)N(Cc3cccc4ccccc34)C1=C[C@H](C(C)(C)C)O[C@@H]2C,.,-4.8,.,-7.1,.
CCN(CC)c1ccc2c(O)cc(=O)oc2c1,41.4*,-1.9,-1.0,-0.5,i
CCOC(=O)c1c(C)[nH]c(C(=O)N/N=C/c2cc([N+](=O)[O-])ccc2O)c1C,-9.1,-0.4,33.3*,-5.1,.
N#Cc1ccc(NC(=O)COC(=O)CSc2nnc(-c3ccc(Cl)cc3)o2)cc1,8.4,62.3*,-0.7,-10.2,.
CCOC(=O)CN(c1ccccn1)S(=O)(=O)c1ccccc1,.,3.2,-2.7,-3.0,.
